In PubChem BioAssay AID1529 (NMMLSC, 2009):
Among all 290,000 compounds or so, about 4,200 (1.4%) were called active. This is one part of a sample in which actives are shown more often than they occur.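 Rule for the calls: active = binding response more than 3 SD above or below the average of its plate-row segment, actives on both sides; inconclusive = wells at one plate position flagged as instrument error; inactive = the rest.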

Molecular target: Mitogen-activated protein kinase kinase kinase 3 (Homo sapiens) (UniProt Q99759)
Sequence (Q99759 whole entry, looked up): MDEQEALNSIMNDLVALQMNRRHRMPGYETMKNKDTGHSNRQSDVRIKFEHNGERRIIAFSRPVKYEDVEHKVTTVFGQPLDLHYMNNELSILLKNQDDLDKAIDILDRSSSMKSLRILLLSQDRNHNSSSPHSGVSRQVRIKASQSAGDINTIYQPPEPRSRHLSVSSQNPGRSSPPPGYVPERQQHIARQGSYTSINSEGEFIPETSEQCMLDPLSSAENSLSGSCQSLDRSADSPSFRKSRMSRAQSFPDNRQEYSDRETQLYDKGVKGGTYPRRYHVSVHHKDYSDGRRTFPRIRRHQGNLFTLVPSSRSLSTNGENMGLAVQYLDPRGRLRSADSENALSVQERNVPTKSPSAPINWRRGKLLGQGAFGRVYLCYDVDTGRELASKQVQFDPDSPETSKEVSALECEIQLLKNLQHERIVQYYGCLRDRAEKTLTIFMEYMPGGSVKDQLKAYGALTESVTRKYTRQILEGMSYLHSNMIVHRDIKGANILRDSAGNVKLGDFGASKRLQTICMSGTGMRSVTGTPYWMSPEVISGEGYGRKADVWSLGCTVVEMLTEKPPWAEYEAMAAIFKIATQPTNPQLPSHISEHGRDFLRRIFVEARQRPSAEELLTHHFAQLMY
Assay: compounds raising or lowering MEK5 association with MEKK3 PB1 – biochemical, wildtype MEKK3, multiplex bead flow cytometry, Alexa488-MEK5, primary screen (AID 1529);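 note: Alexa488 bead fluorescence after subtracting the streptavidin-only scavenger bead signal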
Conditions: bead-based flow cytometry, Alexa488-MEK5 binding to MEKK3; at 10 µM; actives lie on both sides; 0 = blocked by unlabeled MEK5, 100 = vehicle

| Structure (SMILES) | binding response (% of control) |
| --- | --- |
| Cc1c(C)c(C)c2[nH]c(=S)[nH]c2c1C | 101% (inactive) |
| Cc1noc(C)c1C(=O)OCC(=O)/C=C1\N(C)c2ccccc2C1(C)C | 100% (inactive) |
| Cc1cnc(NC(=O)CSc2nnc(C)s2)s1 | 100% (inactive) |
| NC(=O)c1c(NC(=O)c2ccccc2)sc2c1CCCC2 | 102% (inactive) |
| O=C(Nc1ccc(O)cc1)c1ccc(NC(=O)c2ccco2)cc1 | 101% (inactive) |
| CCc1nnc(SCc2cccc(F)c2)nc1CC | 101% (inactive) |
| CCOC(=O)CCc1c(C)c(C#N)c2[nH]c3ccccc3n2c1=O | 109% (inactive) |
| COc1ccc(S(=O)(=O)N2CCN(C(=O)N(C)C)C2C)cc1 (stereo not drawn) | 102% (inactive) |
| Cc1nn(-c2ccccc2)c(C)c1NC(=O)COc1ccc(Cl)cc1Cl | 104% (inactive) |
| C=CC1=C(C(=O)O)N2C(=O)[C@@H](NC(=O)/C(=N/OCC(=O)O)c3csc(N)n3)[C@H]2SC1 | 97% (inactive) |
| COc1ccc(C(=O)OCC(=O)Nc2cccc(C(C)=O)c2)cc1OC | 100% (inactive) |
| COC(=O)C1=CN(Cc2ccc(OC)cc2)C=C(C(=O)OC)C1c1ccc(O)c(OC)c1 | 104% (inactive) |
| O=C(O)c1cc(S(=O)(=O)N(Cc2ccccc2)c2cccc(C(F)(F)F)c2)ccc1Cl | 106% (inactive) |
| CN(C)CCCN(C(=O)COc1ccccc1)c1nc2c(Cl)cccc2s1 | 35% [inhibitor] (active) |
| O=C(NCc1ccccc1Cl)NC(=O)c1csc([N+](=O)[O-])c1 | 0% [inhibitor] (active) |
| C/C(=N\NC(=O)CNC(=O)C(c1ccccc1)c1ccccc1)c1ccc(C)cc1 | 130% (active) |
| Cc1occc(=O)c1OCc1c(Cl)cccc1Cl | 102% (inactive) |
| Cc1ccc(S(=O)(=O)N[C@@H](Cc2ccccc2)C(=O)N2CCC(C(=O)N[C@H](C(=O)O)C(C)O)CC2)cc1 (stereo partly drawn) | 107% (inactive) |
| CC(C)CC(=O)Nc1ccc(Cc2ccncc2)cc1 | 104% (inactive) |
| CCOC(=O)c1cc2occc2n1CC(=O)N1CCN(C(=O)c2ccco2)CC1 | 0% [inhibitor] (active) |
| Clc1cccc(Cl)c1OCCOCCNCc1ccccc1 | 102% (inactive) |
| O=C(NC1CCCCCC1)c1cccnc1Sc1ccc(Cl)cc1 | 91% (inactive) |
| COC(=O)c1ccc(S(=O)(=O)NCc2ccccc2)n1C | 78% (inactive) |
| C=CCSc1nnc(N2C(=O)C(O)=C(C(=O)c3ccco3)C2c2ccc(F)cc2)s1 (stereo not drawn) | 101% (inactive) |

| Structure (SMILES) | binding response (% of control) |
| --- | --- |
| CC1Cc2ccccc2N1C1=CC(=O)CC(C)(C)C1 (stereo not drawn) | 100% (inactive) |
| COc1ccc(/C=C/C(=O)OCC(=O)Nc2cccc(Oc3ccccc3)c2)c(OC)c1 | 106% (inactive) |
| COc1ccc(C(=O)C[n+]2ccc(C)cc2)cc1 | 134% (active) |
| CC(=O)NCCNC(=O)c1cc(-c2cccc3ccccc23)nc2ccccc12 | 102% (inactive) |
| CCOC(=O)c1ccc(NC(=O)CNC(=O)c2ccco2)cc1 | 108% (inactive) |
| COc1ccccc1Cc1nc(-c2ccc(C)cc2)no1 | 101% (inactive) |
| O=c1c2ccccc2nnn1CSc1nnnn1-c1ccccc1 | 101% (inactive) |
| Cc1[nH][nH]c(=O)c1C(c1ccc2c(c1)OCO2)c1c(C)[nH][nH]c1=O | 102% (inactive) |
| COC(=O)C1=NN(c2ccccc2)C2C(=O)N(c3ccccc3OC)C(=O)C12 (stereo not drawn) | 139% (active) |
| O=S(=O)(c1ccccc1)N1CN(Cc2ccc(F)cc2)c2nc3ccccc3nc21 | 85% (inactive) |
| NC(=S)N/N=C/c1coc2cc(Cl)ccc2c1=O | 92% (inactive) |
| C#CCOCCOCCOCCNc1nc(N2CCN(C(=O)C([C@@H](C)CC)n3cc(C(N)COC(=O)C(F)(F)F)nn3)CC2)nc(N2CCN(C(=O)[C@H](Cc3ccc(O)cc3)n3cc(C(N)[C@H](C)CC)nn3)CC2)n1 (stereo partly drawn) | 104% (inactive) |
| COc1ccc(C(=O)NCC(=O)N/N=C/c2ccc([N+](=O)[O-])o2)cc1OC | 133% (active) |
| COc1cccc(CC2(CO)CCCN(Cc3ccc(OC(F)F)cc3)C2)c1 (stereo not drawn) | 109% (inactive) |
| CCCc1nc2c(c(=O)c3ccccc3n2C)c(=O)n1-c1cc(C)cc(C)c1 | 101% (inactive) |
| CCOc1cc(C(=O)OCC(=O)Nc2cccc(C)c2)ccc1OCC(=O)N1CCOCC1 | 137% (active) |
| CC(C)(C)OC(=O)N1CCC(C(=O)NNC(=O)c2ccc(Cl)cc2Cl)CC1 | 101% (inactive) |
| O=C(O)c1cccnc1NC1CCCC1 | 80% [inhibitor] (active) |
| Cc1cc(=O)cc(C)n1-c1ccc(Cl)c(Cl)c1 | 96% (inactive) |
| CCC(Cc1ccccc1)NC(=O)C1CCCCC1 (stereo not drawn) | 101% (inactive) |
| COCCNC(=S)Nc1cc(S(=O)(=O)N2CCOCC2)ccc1N1CCCCC1 | 99% (inactive) |
| C=C1CCN([C@@H](Cc2ccccc2)C(=O)N2CCOCC2)S(=O)(=O)c2ccccc21 | 105% (inactive) |
| Cn1nnc2cc(C(=O)NCCC3=CCCCC3)ccc21 | 99% (inactive) |
| CCN1CCN(CCCCOc2ccccc2F)CC1 | 100% (inactive) |

| Structure (SMILES) | binding response (% of control) |
| --- | --- |
| CCCc1cc(=O)[nH]c(SCC(=O)N2C(C)CCCC2C)n1 (stereo not drawn) | 107% (inactive) |
| Cc1c(Cl)cccc1NC(=O)[C@@]1(CC(=O)O)CC(/C=C/c2ccccc2)=NO1 | 96% (inactive) |
| CN(c1ccc(C(=O)NCCC2=CCCCC2)cc1)S(C)(=O)=O | 100% (inactive) |
| COc1cc(CNCc2ccc3c(c2)OCO3)c([N+](=O)[O-])cc1OC | 95% (inactive) |
| O=C(NNc1c2ccccc2nc2ccccc12)c1cc2ccccc2cc1O | 69% [inhibitor] (active) |
| COc1ccc(S(=O)(=O)NC(C)c2ccccc2)cc1C(=O)N1CCCCC1 (stereo not drawn) | 103% (inactive) |
| CS(=O)(=O)Nc1cccc(C2=NN(S(=O)(=O)c3ccccc3)C(c3cccs3)C2)c1 (stereo not drawn) | 95% (inactive) |
| CCCCCC(O)(CCN1CCCCC1)c1ccccc1 (stereo not drawn) | 104% (inactive) |
| CCn1c(=O)c2cc(C(=O)Nc3cccc(C(C)=O)c3)sc2c2ccccc21 | 106% (inactive) |
| CCn1c(NCCc2ccc(OC)c(OC)c2)nc2c1c(=O)n(C)c(=O)n2C | 103% (inactive) |
| NC(=O)C1CCN(C(=O)CC2C(=O)NCCN2Cc2cccc(Oc3ccccc3)c2)CC1 (stereo not drawn) | 101% (inactive) |
| COc1cccc(NC(=S)NCc2ccccn2)c1 | 143% (active) |
| N#C/C(=C\C1=C(N2CCOCC2)C(=C\c2ccccc2)/CC1)C(=O)Nc1ccccc1F | 8% [inhibitor] (active) |
| CNC(=O)/C(=C\C=C\c1ccccc1)NC(=O)c1ccc([N+](=O)[O-])cc1 | 73% [inhibitor] (active) |
| COc1ccccc1Nc1ncc(C(C)=O)c(C)n1 | 104% (inactive) |
| COc1ccccc1NC(=S)N1CCN(C(c2ccccc2)c2ccccc2)CC1 | 102% (inactive) |
| COc1ccccc1CNC(=O)c1ccc(N(C)S(=O)(=O)c2ccc(C)cc2)cc1 | 96% (inactive) |
| COc1cccc2sc(N(CCCN(C)C)C(=O)C(c3ccccc3)c3ccccc3)nc12 | 111% (inactive) |
| Cc1ccc(CC2CC(=O)N(c3cc(C)ccc3C)C2=O)cc1 (stereo not drawn) | 101% (inactive) |
| Cc1cccn2c(=O)c(/C=C3\SC(=S)N(CC(C)C)C3=O)c(NCCCOC(C)C)nc12 | 66% (inactive) |
| Cc1cccc(CSc2nc3c(c(=O)n2C)SCC3)c1 | 100% (inactive) |
| COC(=O)C1(C)NC(c2ccccc2OC)C2C(=O)N(c3ccccc3)C(=O)C21 (stereo not drawn) | 104% (inactive) |
| COc1ccccc1CNC(=O)C1CCN(C(=O)[C@@H]2Cc3ccccc3CN2)CC1 | 101% (inactive) |
| COc1ccc(C(=O)COC(=O)CNC(=O)c2cccs2)cc1Br | 99% (inactive) |

| Structure (SMILES) | binding response (% of control) |
| --- | --- |
| CS(=O)(=O)Nc1ccc(C2=NN(S(C)(=O)=O)C(c3cccs3)C2)cc1 (stereo not drawn) | 10% [inhibitor] (active) |
| CCOC(=O)CC1(NC(=O)c2cc(COc3cncc(Cl)c3)on2)CCCCC1 | 103% (inactive) |
| COc1cc2c(cc1OC)C(C(=O)Nc1cc(C)c(OC)c(C)c1)CC(=O)N2 (stereo not drawn) | 109% (inactive) |
| Cc1c(C(C)(C)O)[nH]c2ccc(C#N)cc12 | 103% (inactive) |
| Cc1nn(-c2ccccc2)c(C)c1NC(=O)CCl | 138% (active) |
| COc1ccc(CCNS(=O)(=O)c2cccc([N+](=O)[O-])c2)cc1 | 111% (inactive) |
| C/C(=N\NC(=O)c1ccccc1F)c1ccccn1 | 106% (inactive) |
| CCc1ccc(N(CC(=O)Nc2sc3c(c2C(=O)OC)CCCC3)S(C)(=O)=O)cc1 | 92% (inactive) |
| Cc1ccc(C(=O)N/C(=C/c2cccnc2)C(=O)O)cc1 | 95% (inactive) |
| CN(C(=O)c1cc2c(=O)n3ccccc3nc2s1)C1CCCCC1 | 100% (inactive) |
| O=C(O)CCCN1C(=O)c2ccccc2Sc2ncccc21 | 107% (inactive) |
| CN(Cc1ccccc1Cl)C(=O)C1CCC(=O)N(CCc2cccc(F)c2)C1 (stereo not drawn) | 102% (inactive) |
| COc1cc(NC(=S)NCc2ccco2)c(OC)cc1Cl | 71% [inhibitor] (active) |
| Cc1ccccc1C(=O)NNC(=O)CN1C(=O)c2ccccc2C1=O | 135% (active) |
| Cc1cccc(NC(=O)c2cc([N+](=O)[O-])ccc2N2CCN(C)CC2)c1 | 105% (inactive) |
| Cc1cc(=O)n2nc(N3CCCC(C(=O)NCc4ccc(Cl)cc4)C3)sc2n1 (stereo not drawn) | 99% (inactive) |
| Cc1ccc(OC(=O)CCC(=O)Nc2ccc(Br)cc2)cc1 | 94% (inactive) |
| CN(CCNC(=O)c1cc2c(-c3ccccc3F)nn(C)c2s1)C1CCCCC1 | 108% (inactive) |
| COc1ccc(S(=O)(=O)Nc2ccc3oc(C)c(C(C)=O)c3c2)cc1 | 122% (active) |
| COC(=O)CCCC1=CC2=CC(=O)C(C)(OC(=O)c3cccs3)C(=O)C2=CN1CC1CC1 (stereo not drawn) | 93% (inactive) |
| COc1cccc(OC)c1C(=O)Nc1ccc2c(c1)n(C)c(=O)n2C | 109% (inactive) |
